# Reference: PubChem BioAssay AID1159580 (chemical genetic matrix, 2015)
# Hit rate of the full screen: of about 5,500 compounds, about 2,000 (36%) were called active. Roughly 18% stayed inconclusive and do not appear here. This is one part of the list. Unmarked numbers belong to inactive results. No stated cut-off is given here; in the data, active means normalized growth mostly below about 0.91 (no sharp cut-off); inconclusive means no clear call, values can overlap the other calls; inactive means mostly above about 0.92.
# Test: chemical genetic growth profiling, strain panel (AID 1159580);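 further: tested at 20 µM; growth read once vehicle control cultures reached saturation at 30 °C; 1 = growth at the plate median or of vehicle wells; lower values mean less growth of the strain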
# Conditions: S. cerevisiae deletion strains, growth OD
# [1] = locus YDL101C, strain DUN1, hits give low values
# [2] = locus YHR030C, strain SLT2, hits give low values
# [3] = locus YAL013W, strain DEP1, hits give low values
# [4] = locus YBR229C, strain ROT2, hits give low values
# [5] = locus YCL061C, strain MRC1, hits give low values
# [6] = locus YDR150W, strain NUM1, hits give low values
# [7] = locus YEL061C, strain CIN8, hits give low values
# [8] = locus YGR078C, strain PAC10, hits give low values
# [9] = locus YHR087W, strain rtc3, hits give low values
# [10] = locus YJR043C, strain POL32, hits give low values
# [11] = locus YJR075W, strain HOC1, hits give low values
# [12] = locus YKL190W, strain CNB1, hits give low values
# [13] = locus YLR039C, strain RIC1, hits give low values
# [14] = locus YLR058C, strain SHM2 (second series), hits give low values
# [15] = locus YLR085C, strain ARP6, hits give low values
# [16] = locus YLR262C, strain YPT6, hits give low values
# [17] = locus YML094W, strain GIM5, hits give low values
# [18] = locus YMR219W, strain ESC1, hits give low values
# [19] = locus YMR263W, strain SAP30, hits give low values
# [20] = locus YNL153C, strain GIM3, hits give low values
# [21] = locus YNL298W, strain CLA4 (second series), hits give low values
# [22] = locus YNL322C, strain KRE1, hits give low values
# [23] = locus YNR030W, strain Alg12, hits give low values
# [24] = locus YPL055C, strain LGE1, hits give low values
# [25] = locus YPL241C, strain CIN2, hits give low values
# [26] = locus YPR135W, strain CTF4, hits give low values
structure (smiles),measurement,setting,value
CC(C)(C)c1cc(C(=O)NNc2cccc(Cl)c2)n(Cc2ccccc2)n1,normalized growth,"locus YAR019C, strain CDC15, hits give low values",0.98
same,normalized growth,"locus YBL105C, strain PKC1, hits give low values",0.978
same,normalized growth,"locus YBR135W, strain CKS1, hits give low values",0.983
same,normalized growth,"locus YBR136W, strain MEC1, hits give low values",0.973
same,normalized growth,"locus YBR160W, strain CDC28, hits give low values",0.975
same,normalized growth,"locus YDL017W, strain CDC7, hits give low values",0.987
same,normalized growth,"locus YDL028C, strain MPS1, hits give low values",0.975
same,normalized growth,[1],0.955
same,normalized growth,"locus YDL108W, strain KIN28, hits give low values",0.978
same,normalized growth,"locus YDL132W, strain cdc53, hits give low values",0.969
same,normalized growth,"locus YDL214C, strain PRR2, hits give low values",0.917
same,normalized growth,"locus YDR052C, strain DBF4, hits give low values",0.976
same,normalized growth,"locus YDR054C, strain cdc34, hits give low values",0.979
same,normalized growth,"locus YDR226W, strain ADK1, hits give low values",0.985
same,normalized growth,"locus YDR477W, strain SNF1, hits give low values",0.923
same,normalized growth,"locus YER123W, strain YCK3, hits give low values",0.832
same,normalized growth,"locus YER133W, strain GLC7, hits give low values",0.926
same,normalized growth,"locus YFL009W, strain cdc4, hits give low values",0.992
same,normalized growth,"locus YFL029C, strain CAK1, hits give low values",0.939
same,normalized growth,"locus YFR003C, strain YPI1, hits give low values",0.99
same,normalized growth,"locus YFR019W, strain FAB1, hits give low values",0.911
same,normalized growth,"locus YFR028C, strain CDC14, hits give low values",0.974
same,normalized growth,"locus YGR040W, strain KSS1, hits give low values",0.906
same,normalized growth,"locus YGR052W, strain FMP48, hits give low values",0.922
same,normalized growth,"locus YGR092W, strain DBF2, hits give low values",0.822
same,normalized growth,[2],0.862
same,normalized growth,"locus YHR079C, strain IRE1, hits give low values",0.927
same,normalized growth,"locus YHR082C, strain KSP1, hits give low values",0.962
same,normalized growth,"locus YHR205W, strain SCH9, hits give low values",0.894
same,normalized growth,"locus YIL147C, strain SLN1, hits give low values",0.981
same,normalized growth,"locus YJL095W, strain BCK1, hits give low values",0.825
same,normalized growth,"locus YJL128C, strain PBS2, hits give low values",0.956
same,normalized growth,"locus YJL157C, strain FAR1, hits give low values",0.892
same,normalized growth,"locus YJR016C, strain ILV3, hits give low values",0.985
same,normalized growth,"locus YJR066W, strain TOR1 (second series), hits give low values",0.884
same,normalized growth,"locus YJR066W, strain TOR1, hits give low values",0.935
same,normalized growth,"locus YKL048C, strain ELM1, hits give low values",0.889
same,normalized growth,"locus YKL067W, strain YNK1, hits give low values",0.935
same,normalized growth,"locus YKL101W, strain HSL1, hits give low values",0.917
same,normalized growth,"locus YKL193C, strain SDS22, hits give low values",0.96
same,normalized growth,"locus YKL203C, strain TOR2, hits give low values",1.01
same,normalized growth,"locus YLR113W, strain HOG1, hits give low values",0.787 (active)
same,normalized growth,"locus YLR133W, strain CKI1, hits give low values",0.882
same,normalized growth,"locus YLR403W, strain SFP1, hits give low values",0.913
same,normalized growth,"locus YML070W, strain DAK1, hits give low values",0.887
same,normalized growth,"locus YMR001C, strain CDC5, hits give low values",0.975
same,normalized growth,"locus YMR205C, strain PFK2 (second series), hits give low values",0.923
same,normalized growth,"locus YMR277W, strain FCP1, hits give low values",0.988
same,normalized growth,"locus YNL006W, strain LST8, hits give low values",0.986
same,normalized growth,"locus YNL020C, strain ARK1, hits give low values",0.887
same,normalized growth,"locus YNL161W, strain CBK1, hits give low values",0.978
same,normalized growth,"locus YNL183C, strain NPR1, hits give low values",0.965
same,normalized growth,"locus YNL207W, strain RIO2, hits give low values",0.974
same,normalized growth,"locus YNL222W, strain SSU72, hits give low values",0.982
same,normalized growth,"locus YNL307C, strain MCK1 (second series), hits give low values",0.816
same,normalized growth,"locus YOL078W, strain AVO1, hits give low values",0.96
same,normalized growth,"locus YOL136C, strain PFK27, hits give low values",0.86
same,normalized growth,"locus YOR061W, strain CKA2, hits give low values",0.847
same,normalized growth,"locus YOR119C, strain RIO1, hits give low values",0.978
same,normalized growth,"locus YOR231W, strain MKK1, hits give low values",0.869
same,normalized growth,"locus YOR329C, strain SCD5, hits give low values",0.978
same,normalized growth,"locus YPL031C, strain PHO85, hits give low values",0.94
same,normalized growth,"locus YPL153C, strain RAD53, hits give low values",0.925
same,normalized growth,"locus YPL204W, strain HRR25, hits give low values",0.889
same,normalized growth,"locus YPL209C, strain IPL1, hits give low values",0.972
same,normalized growth,"locus YPL256C, strain CLN2, hits give low values",0.863
same,normalized growth,"locus YPR025C, strain CCL1, hits give low values",0.981
same,normalized growth,"locus YPR106W, strain ISR1, hits give low values",0.969
same,normalized growth,"locus YPR111W, strain DBF20, hits give low values",0.978
same,normalized growth,"strain NNK1, hits give low values",0.961
same,normalized growth,"strain TSCII, hits give low values",0.966
Cc1cccc(Cn2nc(C(C)(C)C)cc2C(=O)O)c1,normalized growth,[3],0.96
same,normalized growth,[4],0.96
same,normalized growth,[5],1
same,normalized growth,[1],0.978
same,normalized growth,[6],0.98
same,normalized growth,[7],0.998
same,normalized growth,[8],0.97
same,normalized growth,[2],1.03
same,normalized growth,[9],0.949
same,normalized growth,"locus YJL187C, strain SWE1, hits give low values",0.973
same,normalized growth,[10],0.971
same,normalized growth,[11],0.963
same,normalized growth,[12],0.982
same,normalized growth,[13],0.882
same,normalized growth,[14],0.969
same,normalized growth,[15],1.02
same,normalized growth,[16],0.905
same,normalized growth,[17],1
same,normalized growth,[18],0.946
same,normalized growth,[19],0.998
same,normalized growth,[20],0.985
same,normalized growth,[21],0.997
same,normalized growth,[22],0.946
same,normalized growth,[23],1
same,normalized growth,[24],0.978
same,normalized growth,[25],1.01
same,normalized growth,[26],0.986
CC(C)(C)c1cc(C(=O)NNC(=O)c2cc(C(F)(F)F)cc(C(F)(F)F)c2)n(Cc2ccc(F)cc2)n1,normalized growth,[3],0.979
same,normalized growth,[4],1.03
same,normalized growth,[5],1.04
same,normalized growth,[1],0.964
same,normalized growth,[6],1.01
same,normalized growth,[7],0.979
same,normalized growth,[8],1.01
same,normalized growth,[2],1
same,normalized growth,[9],0.994
same,normalized growth,[10],0.997
same,normalized growth,[11],1.08
same,normalized growth,[13],1.02
same,normalized growth,[14],1.04
same,normalized growth,[15],0.999
same,normalized growth,[16],1.02
same,normalized growth,[17],0.987
same,normalized growth,[18],1
same,normalized growth,[19],1.02
same,normalized growth,[20],1
same,normalized growth,[21],0.984
same,normalized growth,[22],0.99
same,normalized growth,[23],0.997
same,normalized growth,[24],0.976
same,normalized growth,[25],1.01
same,normalized growth,[26],0.927
CCN1CCCC1CNC(=O)c1cc(S(N)(=O)=O)ccc1OC (centres undefined),normalized growth,[3],0.972
same,normalized growth,"locus YAL040C, strain CLN3, hits give low values",0.955
same,normalized growth,"locus YCL061C, strain MRC1 (second series), hits give low values",0.984
same,normalized growth,"locus YDR363W, strain ESC2, hits give low values",0.962
same,normalized growth,"locus YER002W, strain NOP16, hits give low values",0.969
same,normalized growth,[11],0.973
same,normalized growth,[19],0.98
same,normalized growth,"locus YMR307W, strain GAS1, hits give low values",1.02
same,normalized growth,[20],1.02
same,normalized growth,"locus YNL175C, strain NOP13, hits give low values",0.978
same,normalized growth,"locus YNL197C, strain WHI3, hits give low values",0.977
same,normalized growth,"locus YNL224C, strain SQS1, hits give low values",0.992
same,normalized growth,[22],0.974
same,normalized growth,"locus YOR083W, strain WHI5 (second series), hits give low values",0.963
same,normalized growth,[24],0.993
CC(=O)Nc1ccc(S(=O)(=O)Nc2c(C)n(C)n(-c3ccccc3)c2=O)cc1,normalized growth,[3],0.999
same,normalized growth,[4],0.947
same,normalized growth,[5],1.02
same,normalized growth,[1],1.04
same,normalized growth,[6],1.04
same,normalized growth,[7],0.995
same,normalized growth,[8],1.02
same,normalized growth,[2],1.11
same,normalized growth,[9],0.974
same,normalized growth,[10],1.02
same,normalized growth,[11],0.996
same,normalized growth,[12],1.01
same,normalized growth,[13],1.02
same,normalized growth,[14],0.995
same,normalized growth,[15],0.999
same,normalized growth,[16],1
same,normalized growth,[17],1.01
same,normalized growth,[18],1.01
same,normalized growth,[19],1.01
same,normalized growth,[20],1.06
same,normalized growth,[21],1
same,normalized growth,[22],1.01
same,normalized growth,[23],1
same,normalized growth,[24],0.974
same,normalized growth,[25],0.987
same,normalized growth,[26],1.07
